Source: PubChem
RAD52 inh = RAD52 (human) annealing inhibition | inhibition, % at 18.7 µM | recombinant RAD52 DNA annealing, FRET fluorescence | 0.46% of 360,000 active | P43351;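 active means every replicate showing at least 50% inhibition; inconclusive means mean inhibition at least 50% but not in every replicate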
Target sequence (P43351 whole entry, looked up): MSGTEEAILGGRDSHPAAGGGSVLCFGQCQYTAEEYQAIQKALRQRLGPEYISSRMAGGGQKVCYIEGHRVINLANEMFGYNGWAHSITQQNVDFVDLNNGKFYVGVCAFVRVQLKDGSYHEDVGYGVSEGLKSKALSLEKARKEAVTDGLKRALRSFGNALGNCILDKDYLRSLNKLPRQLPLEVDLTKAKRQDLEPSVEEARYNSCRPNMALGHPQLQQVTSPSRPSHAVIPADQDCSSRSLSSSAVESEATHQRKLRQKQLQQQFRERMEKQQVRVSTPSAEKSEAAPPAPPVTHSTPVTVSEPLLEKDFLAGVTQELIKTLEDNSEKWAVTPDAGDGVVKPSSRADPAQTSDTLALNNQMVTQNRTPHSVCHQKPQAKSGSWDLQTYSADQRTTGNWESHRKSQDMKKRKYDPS
PREPL inh = inhibitors of human prolyl oligopeptidase-like enzyme PREPL | AID 2751 | Q4J6C6 | 0.68% of 320,000 active | recombinant PREPL, fluorescence polarization activity-based probe | inhibition, % at 5.96 µM; in the data active means inhibition above about 43%;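 further: 0% = enzyme with DMSO and 100% = wells lacking enzyme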
beta cell repl = inducers of beta-cell replication in MIN6 cells | 0.29% of 330,000 active | MIN6 cells proliferation, ATPlite luminescence, 48 h; cells starved in 0.2% serum; 100% = growth in 10% serum | proliferation, % at 10 µM | AID 2380;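 active means compounds whose signal lies at least 3.5 SD above the mean of all wells on their plate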;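 further: 0% = DMSO-treated cells in low-serum medium and 100% = 10% serum control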
RAD54 inh = blocks human RAD54 Holliday junction branch migration | Q92698 | 0.14% of 360,000 active | FAM/BHQ fluorescence | inhibition, % at 10.4 µM;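 active means mean normalized replicate activity at least 40 and at least half of replicates scoring 40 or more; inconclusive means only one of the two criteria met; inactive means mean below 40 and under half of replicates reaching 40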;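 further: 0% = median of neutral control wells and 100% = median of positive control wells; inhibitors cause a drop in the FAM fluorescence signal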
DNA FID counter = counter-screen for HCV NS3 helicase inhibitors: DNA intercalator displacement. inhibition, % at 7.9 µM. DNA fluorescent intercalator displacement, fluorescence. 0.17% of 290,000 active; in the data active means inhibition above about 37%;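 further: 0% = vehicle and 100% = reference compound; higher means more ethidium bromide displaced from hairpin DNA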
UBC13 inh = blocks human UBC13 polyubiquitin chain formation; inhibition, % at 20 µM; AID 485273; P61088; TR-FRET; 0.47% of 330,000 active; in the data active means inhibition above about 45%, passing the limit was not always enough; inconclusive means no clear call, values can overlap the other calls
Target sequence (P61088 whole entry, looked up): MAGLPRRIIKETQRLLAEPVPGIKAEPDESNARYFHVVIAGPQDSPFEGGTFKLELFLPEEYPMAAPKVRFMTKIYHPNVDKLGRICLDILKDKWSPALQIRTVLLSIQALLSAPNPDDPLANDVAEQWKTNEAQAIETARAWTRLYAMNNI
Casp3 UBC13 ctr = inhibits human caspase-3 in UBC13 counter-screen. inhibition, % at 20 µM. Recombinant caspase-3, Caspase-Glo 3/7 luminescence, 60 min. shares compounds with UBC13 inh. AID 488856. 4% of 1,400 active;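 active means mean inhibition across replicates above about 26%, limit read from the data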;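 further: plate controls were DMSO with caspase-3 for no effect and DMSO wells lacking enzyme for full effect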
UBC13 confirm = human UBC13 polyubiquitin inhibition, confirmed. UBC13 polyubiquitination, TR-FRET, biochemical. shares compounds with UBC13 inh. 68% of 1,400 active. inhibition, % at 10 µM; in the data active means inhibition above about 45%; inconclusive means no clear call, values can overlap the other calls
Starred values were filed as active, the others as inactive; ? = inconclusive; / = not tested or not shown. The list is not random: actives were taken first. Their share in the collection is about 1.3%.

SMILES	RAD52 inh	PREPL inh	beta cell repl	RAD54 inh	DNA FID counter	UBC13 inh	Casp3 UBC13 ctr	UBC13 confirm
CCC1CCCCN1CCCNC(=O)C1CCN(c2ncnc3c2nc2n3CCCCC2)CC1 (stereo not given)	6.3	3.6	1.1	-8.4	3.0	52.9*	-3.7	62.7*
CC(C)NC(=O)Nc1ccc2c(c1)C(=O)N([C@H](C)CO)C[C@@H](C)[C@H](CN(C)C(=O)CCC(F)(F)F)OCCCC[C@@H](C)O2	-1.1	/	/	1.3	/	/	/	/
CN(C)CCOc1ccc(-c2c(-c3ccsc3)sc3ccccc23)cc1	13.0	-13.1	-6.2	11.2	/	78.1*	-0.1	73.9*
O=C(NN1C(=O)/C(=C/C=C/c2ccco2)SC1=S)c1ccccc1O	-213.6	11.2	-2.4	-17.0	-0.8	45.1*	4.1	-5.7
Cc1cc(N)c2cc(NC(=O)/C=C/c3ccccc3Cl)ccc2n1	/	-35.5	-6.1	0.4	31.0	117.1*	-0.8	128.8*
C[C@@H]1CCCCO[C@@H](CN(C)S(=O)(=O)c2ccccc2)[C@H](C)CN([C@@H](C)CO)C(=O)c2cc(NC(=O)c3ccncc3)ccc2O1	-4.5	/	/	-4.1	/	/	/	/
CO[C@H]1CN(C)C(=O)c2cc(NS(C)(=O)=O)ccc2OC[C@H](C)N(C(=O)CN(C)C)C[C@@H]1C	1.4	/	/	-6.5	/	/	/	/
CNC(=S)N(CCN(C)C)Cc1cc2cc3c(cc2[nH]c1=O)OCO3	1.5	7.3	-4.6	7.5	2.3	-7.1	/	/
COc1ccc(Cl)cc1C(=O)OCC(=O)Nc1sccc1C(N)=O	-37.5	-5.0	4.7	3.2	/	17.7	/	/
Cc1cccc(S(=O)(=O)N2C[C@H]3[C@@H](c4ccccc42)[C@@H](CO)N3CC2CCOCC2)c1	-7.3	/	/	6.6	/	/	/	/
Cc1ccccc1CNC(=O)CCCC(=O)n1nc(C)c2ccccc21	-7.9	-13.3	3.6	-9.5	-31.2	45.7*	1.4	62.9*
O=C(NCC1CCCCC1)C1(CC2CC(c3cccc(Br)c3)=NO2)CCNCC1 (stereo not given)	-2.6	19.4	-8.9	-14.4	22.7	50.6*	4.6	52.3*
O=[N+]([O-])c1ccc(N2CCN(c3ccc(F)cc3)CC2)cc1	-11.4	30.4	3.3	2.6	0.9	-2.4	/	/
Cc1cc(C)cc(N(C(=O)c2snc(C(N)=O)c2N)C(C(=O)NCC2CCCO2)c2cccs2)c1 (stereo not given)	-16.8	2.0	-5.0	/	-32.8	65.6*	2.4	70.7*
CCn1c(SCC(=O)Nc2oc(C)c3c(C)n[nH]c(=O)c23)nc2sc(C)c(C)c2c1=O	/	-5.0	-5.7	14.7	/	63.8*	-2.5	18.3
CO[C@H]1CN(C)C(=O)c2ccc(NC(=O)C3CCCCC3)cc2OC[C@@H](C)N(C)C[C@@H]1C	-1.6	/	/	-12.0	/	/	/	/
C[C@]12CC[C@H](O)CC1=CCC1C2CC[C@@]2(C)C1CC[C@@H]2NC(=O)[C@@H](N)CO (stereo not given in full)	-0.7	/	/	/	/	/	/	/
CCCc1nnc(NC(=O)c2nc(S(=O)(=O)Cc3cccc(C)c3)ncc2Cl)s1	-10.1	-4.2	-6.7	0.5	-60.0	54.4*	5.3	61.6*
CN1C(=O)c2cc(NC(=O)C3CCOCC3)ccc2OC[C@H]2O[C@H](CC(=O)NC3CCCC3)CC[C@@H]21	-7.6	/	/	4.4	/	/	/	/
CCC(C)[C@H]1CN=C(N)N1CCc1cc(C(F)(F)F)cc(C(F)(F)F)c1 (stereo not given in full)	13.0	11.5	-8.2	24.4	/	79.4*	-3.1	46.5*
CCCCCCCCCCCCCCCCn1cc[n+](C)c1	83.4*	23.7	-4.1	/	11.6	73.2*	-3.1	98.9*
COC(=O)C1=C(C)N(Cc2ccccc2)C(=NCc2cccc(C(F)(F)F)c2)N[C@H]1c1cccc(C(F)(F)F)c1	/	-47.3	-6.2	-7.9	/	89.6*	3.8	94.1*
COC(=O)C1=C(C)N(CC2CC2)C(=NCc2cccc(C(F)(F)F)c2)N[C@H]1c1ccccc1	/	-17.1	-5.8	12.1	/	66.5*	3.3	74.9*
COc1ccc(NS(=O)(=O)c2cc(C(=O)N3CCC3)ccc2C)cc1	-9.7	-1.4	3.4	4.7	/	71.4*	2.6	77.3*
Cc1ccc(NC(=O)C2CCN(c3ncnc4c3nc3n4CCCCC3)CC2)cc1Cl	-24.5	19.6	-4.0	-3.6	-36.0	72.4*	0.2	94.5*
SMILES	RAD52 inh	PREPL inh	beta cell repl	RAD54 inh	DNA FID counter	UBC13 inh	Casp3 UBC13 ctr	UBC13 confirm
CC1CCN(C2=C(NS(=O)(=O)c3ccc(Cl)cc3)C(=O)c3ccccc3C2=O)CC1	-3.2	16.8	-5.9	-8.7	5.5	-45.3	/	/
COc1cc2ccccc2cc1C(=O)N(CCN(C)C)c1nc2c(F)cc(F)cc2s1	-3.0	-31.9	-6.1	3.4	20.2	4.2	/	/
CC1(C)Cc2c(c(N3CCOCC3)nc3sc4c(NCCN)ncnc4c23)CO1	0.1	/	/	/	/	/	/	/
Cc1nc(Nc2cnc(/C=C/c3cc(C(=O)Nc4cccc(C(F)(F)F)c4)ccc3C)cn2)cc(N2CCNCC2)n1	/	20.3	-6.9	/	15.4	88.4*	4.7	115.6*
COc1ccc(CN(C)C[C@@H]2OCCCC[C@@H](C)Oc3ccc(NS(=O)(=O)c4ccc(Cl)cc4)cc3C(=O)N([C@@H](C)CO)C[C@H]2C)cc1	49.5	/	/	-3.1	/	/	/	/
COc1ccc(C)cc1Nc1n[n+](-c2ccccc2)c(-c2c(Cl)cccc2Cl)s1	16.5	11.4	-8.0	/	17.4	26.3	/	/
O=C(C[C@@H]1CC[C@@H](NC(=O)C2CC2)[C@H](CO)O1)NC1CCC1	1.9	/	/	0.4	/	/	/	/
COc1ccccc1NC(=O)COC(=O)c1cc(C)nc2ccccc12	-8.2	1.0	2.5	18.4	/	47.9*	1.0	24.6
CCOc1ccc(-c2csc(NC(=O)c3cccc(N4C(=O)CCC4=O)c3)n2)cc1	-6.5	-6.2	-2.2	1.7	-3.6	57.8*	-1.5	?
CN1CCN(CCCNC(=O)c2cn(C3CCCCC3)c(=O)c3c2c2ccccc2n3C)CC1	/	7.6	0.1	3.4	15.8	64.4*	-3.8	63.5*
CC(C)C(=O)Nc1ccc2nn(-c3ccccc3)nc2c1	5.3	-12.1	1.0	-0.4	-6.2	47.7*	48.9*	32.2
O=C(C[C@H]1C[C@H]2c3cc(NC(=O)c4cccnc4)ccc3O[C@H]2[C@@H](CO)O1)NC1CCCCC1	8.8	/	/	10.1	/	/	/	/
NC(=O)CCn1c(C(=O)c2cc(Cl)c(N)c(Cl)c2)c2ccccc2[n+]1[O-]	-30.6	-4.2	-1.1	-7.4	-14.5	61.5*	0.0	65.2*
